# In all, about 190,000 compounds went through this assay and about 1,300 (0.68%) were called active. This excerpt belongs to a sample that is enriched for actives. A number with no mark means an inactive call. No stated cut-off is given here; in the data, active means inhibition above about 50%; inactive means the rest.
# Molecular target: Mannose-6-phosphate isomerase (Homo sapiens) (UniProt P34949)
# Test: human PMI inhibitors, high substrate, primary screen, biochemical, fluorescence intensity, high mannose 6-phosphate (AID 1220)
# Conditions: recombinant PMI enzyme, coupled fluorescence intensity; at 20 µM; stronger effect = higher value
# Mannose-6-phosphate isomerase (Homo sapiens), sequence (P34949 whole entry, looked up): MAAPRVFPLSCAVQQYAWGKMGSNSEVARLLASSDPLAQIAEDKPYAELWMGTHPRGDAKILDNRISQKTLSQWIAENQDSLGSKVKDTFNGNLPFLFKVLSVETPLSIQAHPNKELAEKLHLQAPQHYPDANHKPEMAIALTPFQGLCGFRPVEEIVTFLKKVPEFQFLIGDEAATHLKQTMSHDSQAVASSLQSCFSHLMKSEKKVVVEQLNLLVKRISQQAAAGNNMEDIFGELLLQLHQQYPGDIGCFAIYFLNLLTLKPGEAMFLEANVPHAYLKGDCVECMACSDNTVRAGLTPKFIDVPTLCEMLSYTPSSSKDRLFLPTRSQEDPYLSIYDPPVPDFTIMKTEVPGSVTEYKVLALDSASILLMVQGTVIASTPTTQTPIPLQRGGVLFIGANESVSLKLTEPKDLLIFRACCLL
row,SMILES,inhibition
1,O=[N+]([O-])c1ccc(OCCN2CCNCC2)cc1,-5.8%
2,COc1ccc2cc3[n+](cc2c1OC)CCc1cc2c(cc1-3)OCO2,33.7%
3,CC(=O)N1CCC(=NNS(=O)(=O)c2ccc(C)c([N+](=O)[O-])c2)CC1,-31.5%
4,CCOc1ccc(NC(=O)c2ccc(-n3cccn3)nc2)cc1,2.9%
5,CCN1C(=O)/C(=C\C=C2/C=CC=CN2CC)SC1=S,65.6% (active)
6,COc1cc2c(cc1/C=C/C(=O)O)OC(C)C2 (configuration not stated),13.7%
7,COc1ccc(O)c(C=Nc2cc(NC(C)=O)c(Cl)cc2Cl)c1,19.4%
8,COc1ccc(-n2c(C)c3c(OC)cccc(=O)c3c2C)cc1,46.4%
9,CC[n+]1ccc(/C=C/c2ccc(N(C)C)cc2)c2ccccc21,-4.8%
10,COC(=O)C(C(C)=O)C1=C/C(=N\S(=O)(=O)c2ccc(C)cc2)c2ccccc2C1=O (configuration not stated),18%
11,Cc1cccc(Cn2ccc(NC(=O)c3cccnc3)n2)c1,-9.3%
12,O=C(COc1cccc2cccnc12)NCC(F)(F)F,56.1% (active)
13,Cc1ccc2nc(N3CCCCC3)c(C=O)c(=O)n2c1,-6.8%
14,Cc1cc(NC(=O)c2ccccc2F)n(-c2nc3ccccc3[nH]2)n1,-1.3%
15,COCCOc1ccc(C(F)(F)F)cc1N,8.3%
16,O=C(Oc1cccc2cccnc12)c1cccc([N+](=O)[O-])c1,44.3%
17,CCOC(=O)c1cc2c(ccn2C)n1CC(=O)N1CCC(C)CC1,13.8%
18,CC1=C(C#N)c2nc(N)c(C#N)c(C)c2/C1=C\c1ccc(C)cc1,-35.8%
19,Cc1cc2c3c(c1)C1(C(=O)N3C(C)(C)CC2C)C(C#N)=C(N)Oc2cc(O)ccc21 (configuration not stated),18.9%
20,COc1ccc(NC(=S)Nc2ccc3nc(C)c(C)nc3c2)cc1,54.2% (active)
21,Clc1ccc(Cn2cccn2)cn1,10.3%

row,SMILES,inhibition
1,Cc1cc(C(=O)Nc2sc3c(c2C#N)CCC(C)C3)cs1 (configuration not stated),-2.5%
2,Cc1ccc2cc(CN(Cc3cccs3)Cc3nnnn3CC3CCCO3)c(=O)[nH]c2c1C (configuration not stated),0.6%
3,Cc1nn(CCc2nn[nH]n2)c2nc(-c3ccc(Br)cc3)cc(C(F)(F)F)c12,4.9%
4,O=C(CN1CCN(C2CCCCC2)CC1)Nc1ccc(Br)cc1,-11.2%
5,Fc1ccccc1NC(=S)NCCc1ccccc1,-7.1%
6,CCN(CC)c1ccc(/C=N/N2CCN(Cc3ccc(C)cc3C)CC2)c(O)c1,39.8%
7,CCOc1ccc(N=Nc2c(=O)[nH]n3c(C)cc(C)nc23)cc1,18%
8,CCOC(=O)Cn1c(=O)oc2cc(S(=O)(=O)Nc3ccc(N(CC)CC)cc3C)ccc21,51.2% (active)
9,Cc1cc(C)c(C(=O)Nc2ccc(S(=O)(=O)Nc3onc(C)c3C)cc2)c(C)c1,7.8%
10,O=C(COC(=O)c1ccc(S(=O)(=O)NCc2ccco2)cc1)NCCC1=CCCCC1,-19.9%
11,CC(=O)Cc1nsc(Nc2cccc(C)c2)n1,6.5%
12,CC(=O)c1cc2c(C)c(C(=O)c3ccccc3)oc2cc1O,8.2%
13,Cn1c2c(c(=O)n(C)c1=O)[C@@H]1c3c(ccc4ccccc34)OC[C@@H]1CO2,-2.5%
14,Fc1ccc2nc(N3CCOCC3)sc2c1,-5.9%
15,C/C(=C\C(=O)N1CCc2ccccc21)C(=O)O,61.3% (active)
16,CCN(CC)c1ccc(/C=N/Nc2cccc(C)c2)c(O)c1,-62.5%
17,COCCNC(=O)CSc1nc2ccccc2c(=O)n1CCCC(=O)NCc1ccccc1,-3%
18,Cc1cc(N)n(-c2ccc(C(=O)O)cc2)n1,2.1%
19,CCOc1ccc(C(CC(=O)O)NC(=O)c2cccs2)cc1OC (configuration not stated),-10.3%
20,Cc1cc(C(=O)COc2cccnc2[N+](=O)[O-])c(C)n1Cc1ccco1,59.5% (active)
21,OCCn1c(CSc2nc3ccccc3n2CCO)nc2ccccc21,3%

row,SMILES,inhibition
1,COc1ccc(/C=C(/NC(=O)c2ccccc2)C(=O)N/N=C/c2ccc3c(c2)OCO3)cc1OC,-10.4%
2,Cc1cc(C)c2cccc(N)c2n1,64% (active)
3,CCN1C(=O)C2(C(C#N)=C(N)Oc3c2c(C)nn3-c2ccccc2)c2ccccc21 (configuration not stated),62.1% (active)
4,CCc1ccc(N2CSC3=C(C#N)C(c4cccs4)CC(=O)N3C2)cc1 (configuration not stated),-68.6%
5,CCS(=O)(=O)c1c(S(=O)(=O)CC)c2ccccn2c1C(N)=O,-1%
6,Cc1cc2ncn(CCOc3ccccc3C#N)c2cc1C,0.3%
7,O=C1S/C(=C\c2ccc(N3CCOCC3)o2)C(=O)N1Cc1ccc(F)cc1,57.3% (active)
8,CCOCCNC(=O)c1ccc2c3c(cccc13)CC2,-8.4%
9,Oc1ccc(Cl)cc1N=Cc1sc2ccccc2c1Cl,55.5% (active)
10,Cc1ccc(N/N=C/c2c(C)c(C#N)c(=O)n(C)c2O)cc1C,23.3%
11,O=C(Nc1ccccc1NC(=O)C1CCCO1)c1ccco1 (configuration not stated),51.8% (active)
12,O=C(NC1CCN(S(=O)(=O)c2ccccc2)CC1)C1CCCCC1,7.7%
13,CCCCn1nnnc1SCC(=O)c1ccc(C)c(C)c1,7.7%
14,COC1(NS(=O)(=O)c2ccc(Br)cc2)C(C)=CC(=O)C=C1C,55.3% (active)
15,COc1cc(NC2=CC(=O)CC(C)(C)C2)cc(OC)c1OC,9.2%
16,N#CC1=C(N)Oc2cc(O)c(C=Nc3ccccc3)cc2C1c1ccccc1 (configuration not stated),-4%
17,O=C1/C(=C\c2cccs2)SC(=S)N1C1CCS(=O)(=O)C1 (configuration not stated),12%
18,COc1ccc(O[C@H]2C=C[C@@H](c3ccccc3)O[C@@H]2COC(=O)CC/C(C)=N/OC[C@@H](O)COCc2ccco2)cc1,19.3%
19,CCC(=O)c1ccc(OCC(O)CN2CCOCC2)cc1 (configuration not stated),6.8%
20,Cc1ccc(-n2nc(C)c(/C=N/NC(=O)c3cccnc3)c2Cl)cc1,15.6%

# Reference: PubChem BioAssay AID1220 (Sanford-Burnham Center for Chemical Genomics, 2008)
